The text below walks through data of PubChem BioAssay AID759 (NMMLSC, 2007).

Screen size: about 190,000 compounds; about 270 (0.14%) were called active. Roughly 2% stayed inconclusive and do not appear here. The sample holds actives, similar compounds and a random draw of the others, so the mix is not that of the screen. Values without a mark were called inactive.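 The calls were made as follows: active = GTP binding activity at least 20% away from the 100% baseline, either lowered as inhibitor or raised as activator; inconclusive = flagged as likely green fluorescent, judged across all proteins in the well; inactive = the rest.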

Chain of GTPase HRas (Homo sapiens) (P01112 whole entry, looked up): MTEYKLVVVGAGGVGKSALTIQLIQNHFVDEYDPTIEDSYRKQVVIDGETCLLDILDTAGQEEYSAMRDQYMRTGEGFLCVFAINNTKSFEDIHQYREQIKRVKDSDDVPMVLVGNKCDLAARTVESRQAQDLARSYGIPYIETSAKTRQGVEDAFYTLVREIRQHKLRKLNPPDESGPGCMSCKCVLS

This experiment has as its target GTPase HRas (Homo sapiens) (UniProt P01112). In words: modulators of GTP binding to HRas wildtype, primary screen, biochemical, bead-based flow cytometry, multiplex (AID 759).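 Also: 0% = unlabeled GTP competition control and 100% = no-compound control.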 To be noted: GST-Ras wt beads, Bodipy-FL-GTP binding, at 10 µM, actives lie on both sides. (In general: In flow cytometry, cells or beads pass a laser one at a time.)
As for `CCOC(=O)c1c(-c2cccc(N)c2)cn2ccccc12`, the GTP binding activity is 99%.

Turning to `O=C(CCN1C(=O)c2ccncc2C1=O)Nc1cc(F)ccc1F`, the GTP binding activity was 92%.

In the case of `CC(=O)C1(C)N(O)C(C)(C)C(c2cccs2)=[N+]1[O-]` (stereo not drawn), the GTP binding activity was 98%.

`CCOc1ccc(NS(=O)(=O)c2cc(C)c(C)cc2C)cc1`: the GTP binding activity was 98%.

As to `O=C(c1ccncc1)c1ccc([N+](=O)[O-])cc1`, the GTP binding activity is 94%.

As for `O=S(=O)(Nc1ncccn1)c1ccc(NS(=O)(=O)c2cccc(Cl)c2Cl)cc1`, the GTP binding activity is 96%.

As for `CC(=O)c1ccc(N=C2SCCCN2C(=O)C2CCCCC2)cc1`, the GTP binding activity was 97%.

For the molecule `O=C1N/C(=N\N=C\c2ccco2)SC1Cc1ccc(F)cc1` (stereo not drawn), the GTP binding activity was 97%.

As for `CCSc1sc(CC)cc1C=O`, the GTP binding activity is 97%.

For `Cc1ccc(Nc2c(F)c(F)c(F)c(F)c2C(=O)O)c(C)c1`, the GTP binding activity was 124% [activator] (active).

For `Cc1ccc(NC(=S)NC(=O)c2ccc(-c3ccccc3)cc2)c(C)c1`, the GTP binding activity is 100%.

Consider `S=c1ccc2ccccc2[nH]1`, for which the GTP binding activity is 98%.

Regarding `Cc1ccc(C(=O)O)cc1NC(=O)c1ccc(Cn2nc(C)c(Cl)c2C)o1`, the GTP binding activity was 100%.

Regarding `NC(=O)c1ccccc1NC(=O)c1ccccc1F`, the GTP binding activity was 101%.

`Cc1sc2c(c1C)c(=O)n(-c1ccccc1)c(=O)n2CC(=O)NCC1CCCO1` (stereo not drawn): the GTP binding activity is 98%.

With `Cc1ccc(NC(=O)c2oc3ccccc3c2C)c([N+](=O)[O-])c1`, the GTP binding activity was 101%.

In the case of `CC(C)(C)C(=O)N(Cc1ccccc1)c1ccccn1`, the GTP binding activity is 95%.

Take `CC(C)N(C)C(=O)CCc1nnc(CCc2c[nH]c3ccccc23)o1`: the GTP binding activity was 93%.

As to `COc1ccc(C(=O)NC(=S)Nc2ccc(Cl)cn2)cc1OC`, the GTP binding activity is 99%.

As for `O=C(Nc1cccc(Cl)c1)c1cc([N+](=O)[O-])ccc1N1CCN(CCO)CC1`, the GTP binding activity is 97%.

Turning to `CCNC(=O)CC1C(=O)N(c2ccc(F)cc2)C(=O)N1Cc1cccs1` (stereo not drawn), the GTP binding activity was 100%.

Consider `CNC(=S)NNC(=O)c1cccn(Cc2ccccc2)c1=O`, for which the GTP binding activity is 97%.

On to `Cc1nc(CN2CCN(C(=O)CCc3nnc(Cc4c[nH]c5ccccc45)o3)CC2)cs1`, for which the GTP binding activity was 95%.

For `O=C(Nc1ccc(N2CCN(C(=O)C3CC3)CC2)cc1)c1cccs1`, the GTP binding activity is 95%.

On to `C=CCN(CC=C)S(=O)(=O)c1ccc(C(=O)Nc2sc3c(c2C(N)=O)CCCCC3)cc1`, for which the GTP binding activity was 103%.

`CCc1ccc(CN(C)Cc2nc(Cc3ccccc3)no2)nc1`: the GTP binding activity is 98%.

With `Cc1ccc(NC(=S)N(CCN(C)C)Cc2cccs2)cc1C`, the GTP binding activity is 93%.

Regarding `CCOC(=O)CN1CCC(c2ccccc2)CC1`, the GTP binding activity was 98%.

With `COc1ccc(S(=O)(=O)N2CCOCC2)cc1NC(=O)CSc1ncnc2ccccc12`, the GTP binding activity was 93%.

As for `COc1ncnc2sc3c(c12)CCCC3`, the GTP binding activity is 103%.

As for `CCCN(CC(=O)Nc1ccc(C(N)=O)cc1)CC(=O)Nc1ccccc1C`, the GTP binding activity is 96%.

For `Cc1ccc(S(=O)(=O)N(C)c2ccc(OCC(=O)NC3=NCCS3)cc2)cc1`, the GTP binding activity was 99%.

On to `NNC(=O)c1cnn(-c2ccccc2)c1C(F)(F)F`, for which the GTP binding activity is 98%.

Regarding `CCOc1ccccc1/C=N/NC(=O)CNC(=O)COc1ccccc1`, the GTP binding activity is 97%.

For the molecule `CCOC(=O)c1cc2c(=O)[nH]c(C(Cl)(Cl)Cl)nc2o1`, the GTP binding activity was 100%.

Consider `FC(F)(F)c1cccc(Cc2noc(CN3CCC(N4CCCCC4)CC3)n2)c1`, for which the GTP binding activity is 104%.

Regarding `Nc1ccc(S(=O)(=O)Nc2nccc(/C=C/c3ccc(Br)s3)n2)cc1`, the GTP binding activity is 91%.

Regarding `O=C(O)CCCCCNc1ncnc2ccc(Br)cc12`, the GTP binding activity is 97%.

Take `COc1cc(C(=O)Nc2cc(C(F)(F)F)ccc2-n2cncn2)cc(OC)c1OC`: the GTP binding activity is 96%.

`O=C1CC(c2c(F)cccc2Cl)C(n2cncn2)C(O)=C1C1NCCc2ccccc21` (stereo not drawn): the GTP binding activity was 94%.

As for `Cc1nn(C)c(C)c1CN(C(=O)CCc1nnc(Cc2c[nH]c3ccccc23)o1)C(C)C`, the GTP binding activity is 95%.

As to `CNC(=O)NC(=O)CSc1nnc(-c2ccc(F)cc2)n1CC1CCCO1` (stereo not drawn), the GTP binding activity was 97%.

Turning to `COc1ccc(/C=C(\C#N)C(=O)ONC2=NCCCCC2)cc1`, the GTP binding activity was 97%.

On to `CCOc1ccc(OCc2cccc(C(=O)N(CC)CC)c2)cc1`, for which the GTP binding activity is 98%.

On to `COC(=O)c1nc(NC(=O)c2ccc(F)cc2)n[nH]1`, for which the GTP binding activity is 98%.

For `COc1cccc(NCCC(=O)c2cccc([N+](=O)[O-])c2)c1`, the GTP binding activity was 97%.

As for `Cc1ccc(CC(=O)Nc2cccc(C#N)c2)cc1`, the GTP binding activity was 98%.

As to `O=C(NCc1ccncc1)C(=O)NCc1ccco1`, the GTP binding activity was 97%.
